Compound activity: PubChem BioAssay, National Center for Advancing Translational Sciences (NCATS)
Compounds with a hit are over-represented: about 2.2% of the library has one in this group of screens.
BRCA1 expr up – increases BRCA1 expression | MCF7-BRCA1-FFLuc reporter, luminescence, 48 h; response scale: scaled: vehicle 0%, 10 µM genistein 100% | Potency, µM (highest dose often 46.1 µM), for inactives: at the highest dose activation, actives largely listed as activators | actives 1.1% (n = 380,000) | AID 624202; also: potency is read from the fitted curve at half-maximal effect; nearly all actives have a fitted effect of over 80% in size
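Using MCF7 cells harboring a BRCA1 firefly luciferase reporter, plated 2 h before compound pinning, the screen measured luminescence after 48 h incubation. Responses were normalized to DMSO and 10 microM genistein, then fitted for concentration-effect.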
IDH1 R132H inh – inhibitors of human mutant IDH1 R132H. O75874. IDH1-R132H enzyme, NADPH consumption, diaphorase/resazurin fluorescence. Potency, µM (highest dose often 76.6 µM), inactives show top-dose activity change, negative = inhibition, most hits filed as inhibitors. actives 0.093% (n = 390,000); also: potency is read from the fitted curve at half-maximal effect; % is scaled to controls: 0 for no effect and ±100 for the full control effect; nearly all actives have a fitted effect of over 65% in size
Target sequence (O75874 whole entry R132H, stated change not applied): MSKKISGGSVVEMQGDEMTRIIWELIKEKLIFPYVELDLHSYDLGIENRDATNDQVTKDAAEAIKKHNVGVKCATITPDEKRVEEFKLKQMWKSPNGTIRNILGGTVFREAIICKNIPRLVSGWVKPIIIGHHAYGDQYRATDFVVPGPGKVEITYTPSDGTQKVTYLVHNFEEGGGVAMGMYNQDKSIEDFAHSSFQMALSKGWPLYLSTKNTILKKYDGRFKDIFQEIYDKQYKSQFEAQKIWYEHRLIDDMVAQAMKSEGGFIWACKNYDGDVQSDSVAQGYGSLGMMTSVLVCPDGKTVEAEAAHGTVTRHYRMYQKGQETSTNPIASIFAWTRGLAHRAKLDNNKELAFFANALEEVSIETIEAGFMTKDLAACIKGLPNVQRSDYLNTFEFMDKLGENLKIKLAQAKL
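IDH1-R132H (0.5 ug/mL) preincubated 30 min with compound, then NADPH (0.016 mM) and alpha-KG (2 mM) added; 80 min at RT, pH 7.5. Remaining NADPH coupled via diaphorase/resazurin to fluorescence (540/590 nm); concentration-response curves normalized to no-enzyme control.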
Giardia kill – kills Giardia lamblia; Giardia lamblia trophozoite viability; activity change, % at 7.66 µM, hits read low; actives 0.15% (n = 340,000); in the data active = activity change below about -80%; inconclusive = between about -30% and that limit;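 also: parasites exposed to compound for two days anaerobically before the ATP read; % is scaled to controls: 0 for no effect and ±100 for the full control effect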
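Compounds were tested on trophozoites seeded at 100 cells/well and held 48 hrs at 37 deg C anaerobically. An ATP-based luminescent kit measured the remaining live cells.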
IL-2 act – IL-2 activation | IL-2 activation reporter assay, cell-based qHTS; stimulated with anti-CD3/CD4/CD28 beads; in transgenic mouse T cells | activation, % (series mostly up to about 46 µM) | actives 0.065% (n = 360,000) | AID 652025; in the data active = activation above about 50%; inconclusive = mostly about 30% to 49%; also: 0% is about no effect
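Readout is EGFP and DsRed signal by fluorescent plate cytometry after 18 h at 37 degrees C. Transgenic mouse T cells (750/well) received compound for 60 min before bead stimulation (anti-CD3, anti-CD4, anti-CD28); memory T cells served as non-tolerant control.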
rTrxR1 inhibitor – rat TrxR1 inhibition | O89049 | recombinant rTrxR1, NADPH fluorescence consumption, selenite substrate | Potency, µM (highest dose often 114 µM), inactives show at the top dose activity change, negative = inhibition, hits mostly inhibitors | actives 1% (n = 390,000) | AID 588453; also: potency is read from the fitted curve at half-maximal effect; % is scaled to controls: 0 for no effect and ±100 for the full control effect; nearly all actives have a fitted effect of over 65% in size
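Rat TrxR1 (90 nM in the dispensed reagent) was pre-reduced with 400 uM NADPH for 5 min at room temperature, then incubated with compound for 15 min. After 400 uM selenite was added, NADPH fluorescence (Ex 340/Em 450 nm) was followed for 8 min.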
TrxR1 substrate – rat thioredoxin reductase 1 substrate activity; Potency, µM (highest dose often 114 µM), for inactives: at the top dose activity change, negative = substrate turnover; O89049; AID 588456; purified TrxR1 substrate turnover, NADPH consumption readout; actives 0.01% (n = 390,000); also: potency is read from the fitted curve at half-maximal effect; % is scaled to controls: 0 for no effect and ±100 for the full control effect; nearly all actives have a fitted effect of over 50% in size
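Rat TrxR1, dispensed at 90 nM, was prereduced with 400 uM NADPH (final) for 5 min at ~22 deg C, then incubated with compound 15 min before 400 uM selenite. A first-read NADPH fluorescence drop versus no-compound background flagged substrates.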
* marks the source's active call; other numbers are inactive results; ? = inconclusive; nt = no result shown; [ ] = another dose, or the depositor's remark. Unless noted, calls follow the shape of the dose curve; as a rule, active = well fitted curve in the direction sought with a large enough effect; inconclusive = small, poorly fitted or top-dose-only effect, or another doubt; inactive = no such curve, though single readings can be large; an effect the other way counts as inactive or inconclusive.

SMILES | BRCA1 expr up | IDH1 R132H inh | Giardia kill | IL-2 act | rTrxR1 inhibitor | TrxR1 substrate
CCCCOc1ccc(-c2nnc(N)s2)cc1 | 6.3µM* | 2% | 5 | -2 | -17% | -8%
CCC(=O)NC(c1ccc(C)cc1)c1cc([N+](=O)[O-])c2cccnc2c1O (stereo not given) | -96% | -19% | -9 | 147* | -33% | ?
O=C(Cc1cccs1)N/N=C/C=C\c1ccco1 | 76% | 14% | 4 | 2 | ? | -5%
COc1ccc(N2C(N)=C(C#N)C(c3cccnc3)C3=C2CC(C)(C)CC3=O)cc1 (stereo not given) | -36% | 8% | 2 | 0 | ? | 10%[57.1 µM]
O=C(NC1CCCCC1)c1cc(-c2ccccc2O)on1 | 2µM* | 12% | -2 | 1 | 4% | -1%
COc1ccc(OCc2nc(N)nc(Nc3ccc(C)cc3)n2)cc1 | 16µM* | 1% | -16 | 0 | -3%[57.1 µM] | 6%[57.1 µM]
COc1cccc(NC(=O)Cc2ccccc2)c1 | 78% | 11% | 1 | 0 | 16%[57.1 µM] | -7%[57.1 µM]
O=C(Nc1nccs1)c1ccc2sc([C@H]3C[C@H](O)[C@@H](CO)O3)nc2c1 | 13µM* | nt | nt | 0 | nt | nt
CCC(C)c1ccc(NC(=O)N2CCOCC2)cc1 (stereo not given) | 10µM* | 0% | -1 | 0 | 12%[57.1 µM] | 7%[57.1 µM]
Cc1ccc(COc2ccc3c(c2)OCO3)cc1 | ? | 9% | 5 | 3 | 13% | -3%
Cc1cccc(-n2c(C)nc3cc(C(=O)NC4CCCCCC4)ccc32)c1 | nt | -12% | nt | nt | 21%[57.1 µM] | 4%[57.1 µM]
CCc1ccc(-c2nc(CS(=O)CC(=O)O)c(C)o2)cc1 (stereo not given) | 7% | -2% | -14 | 0 | 3.5µM* | -12%
Cc1ccc(NC(=O)CNc2cccc(S(=O)(=O)N3CCOCC3)c2)cc1F | -30% | -11% | -13 | -1 | -5% | -13%
COc1ccc(C2/C(=C(\O)c3ccc4c(c3)OCCO4)C(=O)C(=O)N2CCCN(C)C)c(OC)c1 (stereo not given) | 24% | 3% | 0 | -2 | 10µM* | -8%
COc1ccc(N2C(=O)CC(Sc3nc4ccccc4s3)C2=O)cc1 (stereo not given) | 15% | 7% | -23 | -1 | 2%[57.1 µM] | -13%[57.1 µM]
Oc1ccc(NCc2ccc(OCc3ccccc3Cl)cc2)cc1 | nt | 0% | nt | nt | 45µM* | -11%
Cc1nc(N2CCN(C)CC2)c2nnn(Cc3ccccc3)c2n1 | 6% | nt | 7 | nt | 12% | 6%
COC(=O)[C@@H]1[C@@H](C#N)C2(c3ccccc3-c3ccccc32)N(c2ccc(Cl)cc2)N1C#N | -86% | -30% | 17 | -1 | 7.9µM* | -4%
CCCC(O)(CCN1CCOCC1)c1ccc(Br)cc1 (stereo not given) | -6%[1.84 µM] | 9% | 2 | -1 | 35µM* | -6%
COC(=O)/C=C\C(C#N)(C#N)N=Cc1ccc(OC)cc1 | -22% | 6% | -11 | -1 | 2.2µM* | -5%
CC(=O)/C(CN1CCCCC1)=N\O | 9% | 2% | 0 | -3 | 10% | 10%
CCCCOc1ccc(S(=O)(=O)Nc2cccc(-c3ccc(N4CCOCC4)nn3)c2)cc1 | nt | -14% | nt | nt | 24%[57.1 µM] | 0%[57.1 µM]
c1ccc2c(c1)NC1(CCCC1)n1c-2nc2ccccc21 | 50% | 5% | -6 | 1 | 135% | 612%
Cc1oc(-c2ccccc2)nc1CS(=O)CC(=O)N1CCc2ccccc2C1 (stereo not given) | -1% | 20% | -6 | -3 | 20µM* | 3%
Nn1c(CSc2ccccn2)nc2ccccc2c1=O | 10µM* | 6% | 5 | 0 | 10% | -1%
SMILES | BRCA1 expr up | IDH1 R132H inh | Giardia kill | IL-2 act | rTrxR1 inhibitor | TrxR1 substrate
COc1ccc(NC(=O)c2csnn2)cc1Cl | nt | nt | nt | nt | 16% | 1%
COc1cc2c3nnc(-c4ccccc4)c-3cn(Cc3ccccc3F)c2cc1OC | 1% | 1% | 3 | 176* | 12%[57.1 µM] | 17%[57.1 µM]
CCSc1nnc(NC(=O)C2Cc3ccccc3CN2C(=O)c2ccco2)s1 (stereo not given) | 16% | -2% | 17 | -1 | 32µM* | -2%
CCCC(O)(CCC)C(=O)NN(C(=O)CCl)c1ccccc1 | -66% | 3% | -20 | -4 | 11µM* | 8%
CSc1ncc(Cl)c(C(=O)Nc2ccc(C)c(C)c2)n1 | -36% | 10% | 5 | -2 | 23% | 4%
O=C(Nc1nc(-c2ccco2)cs1)c1ccccc1 | 8.9µM* | 4% | -21 | 1 | ? | 10%[57.1 µM]
COc1ccc(C(=O)N2CC(=O)Nc3ccc(F)cc3C2c2ccc(F)cc2)c(OC)c1 (stereo not given) | nt | -4% | nt | nt | 14% | 7%
CC(C)(C)n1ncc2c(=O)n(Cc3ccc(Cl)c(SC(F)(F)F)c3)cnc21 | nt | nt | nt | nt | 2% | -7%
COC(=O)c1cccc(Cn2c(Cl)c(/C=N/NC(=O)c3ccco3)sc2=O)c1 | -29% | -2% | -1 | 0 | 40µM* | -16%
COc1ccc2cc3cc(C(=O)N4CCN(c5cccc(Cl)c5)CC4)sc3nc2c1 | -9% | -14% | nt | nt | 16% | 5%
C/C(=N\O)C(=O)C(CN1CCCCC1)CN1CCCCC1 | 1% | 5% | -13 | -3 | 0.45µM* | 20%[57.1 µM]
CCN1CCN(C(c2ccc(OC)cc2)c2c(O)cc(C)n(Cc3ccco3)c2=O)CC1 (stereo not given) | nt | -5% | nt | nt | ? | 6%[57.1 µM]
COc1ccc(C2Nc3cccc4cccc(c34)N2)cc1 | -39% | 21% | 30 | -3 | ? | 6%
Cc1ccc(NC(=O)C2CCN(C(=O)c3cnn(-c4ccccc4)c3-n3cccc3)CC2)cc1C | -33% | -9% | nt | nt | 13% | 1%
O=C(Cn1nc(-c2ccco2)ccc1=O)Nc1cc(Cl)ccc1Cl | 5% | 0% | -17 | 1 | ? | 18%
COc1ccc(NC(=S)NC(=O)c2ccc(Br)o2)cc1 | 6.3µM* | -2% | -22 | 0 | -26% | 2%
COc1cc(NC(=O)CSc2cc(=O)n(C)c3ccccc23)cc(OC)c1OC | nt | -7% | nt | nt | 6% | -2%
Nc1nnc(/C=C/c2cccc([N+](=O)[O-])c2)s1 | 16µM* | -1% | 20 | 3 | 26% | 0%
CCc1ccc(C2C(C#N)=C(N)C(C#N)(C#N)C3=CCC(C(C)(C)C)CC32)cc1 (stereo not given) | -57% | 37µM* | -1 | 1 | ? | 1%
Cc1cc(C)c(S(=O)(=O)NCC(c2ccco2)S(=O)(=O)c2ccccc2)c(C)c1 (stereo not given) | nt | 12% | nt | nt | 4%[57.1 µM] | 6%[57.1 µM]
CC1CSc2nc3sc4c(c3c(=O)n21)CCCC4 (stereo not given) | 92% | 2% | -19 | 4 | 5%[57.1 µM] | 6%[57.1 µM]
CCN(CC)C1=CC2=CC(=C(C#N)C#N)CCC2CC1 (stereo not given) | -21% | 2% | 6 | 102* | 8%[57.1 µM] | 2%[57.1 µM]
CC(=O)c1c(C)n([O-])c2cc(C)ccc2[n+]1=O | 6% | 11% | -104* | 3 | -26% | -7%
O=C1CC(c2nc3ccccc3n2CCCOc2ccccc2)CN1c1ccc(F)cc1 (stereo not given) | nt | -15% | nt | nt | 14% | -2%
Cc1cccc(NC(=O)CNC(=O)Cn2ncc(Cl)c(Cl)c2=O)c1C | -93% | 3% | 2 | -6 | -44%[57.1 µM] | 15%[57.1 µM]
